# Results filed as inconclusive are left out. The source made the active and inactive calls. How the source made its calls, unless noted: active means hit-call score of the fitted dose curve at least 0.9, where 1 is the maximum; inconclusive means response in the unintended direction; inactive means score below 0.9.
# Experiments:
# [1] = TOX21_p53_BLA_p2_viability: Viability Assessment in the Tox21 HCT-116 p53 Agonism Beta-lactamase Assay, Phase 2 (AID 2283591);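 further: compound exposure lasted 16 h at 37 °C; actives lower the ATP signal meaning cytotoxicity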
# In short: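 Cytotoxicity readout: CellTiter-Glo ATP luminescence, 30 min at room temperature, after the beta-lactamase read. Cells were HCT116 exposed 16 h at 37C to compounds pin-transferred at 217-fold dilution from DMSO stocks.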
# [2] = TOX21_p53_BLA_p3_viability: Viability Assessment in the Tox21 HCT-116 p53 Agonism Beta-lactamase Assay, Phase 3 (AID 2283593);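 further: cells exposed to compound for 16 h before reading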
# In short: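 Cellular ATP was quantified by CellTiter-Glo luminescence, read after 30 min at room temperature. Beforehand, HCT116 cells (4000/well) received compound 5 h post-seeding, 217-fold diluted from DMSO, then incubated 16 h at 37C.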
# [3] = TOX21_p53_BLA_p4_viability: Viability Assessment in the Tox21 HCT-116 p53 Agonism Beta-lactamase Assay, Phase 4 (AID 2283597);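 further: hits lower the luminescence signal meaning cytotoxicity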
# In short: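 HCT116 p53-bla cells (4000/well) rested 5 h at 37C, then received compounds in DMSO (217-fold dilution) for 16 h at 37C, 5% CO2. CellTiter-Glo was added after the CCF4-AM read, and luminescence was read after 30 min at room temperature.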
# [4] = target: Cellular tumor antigen p53 (Homo sapiens) (UniProt P04637); experiment: TOX21_p53_BLA_p5_ratio: Tox21 HCT-116 p53 Agonism Beta-lactamase Assay, Ratio, Phase 5 (AID 2283599)
# Cellular tumor antigen p53 (Homo sapiens), sequence (P04637 whole entry, looked up): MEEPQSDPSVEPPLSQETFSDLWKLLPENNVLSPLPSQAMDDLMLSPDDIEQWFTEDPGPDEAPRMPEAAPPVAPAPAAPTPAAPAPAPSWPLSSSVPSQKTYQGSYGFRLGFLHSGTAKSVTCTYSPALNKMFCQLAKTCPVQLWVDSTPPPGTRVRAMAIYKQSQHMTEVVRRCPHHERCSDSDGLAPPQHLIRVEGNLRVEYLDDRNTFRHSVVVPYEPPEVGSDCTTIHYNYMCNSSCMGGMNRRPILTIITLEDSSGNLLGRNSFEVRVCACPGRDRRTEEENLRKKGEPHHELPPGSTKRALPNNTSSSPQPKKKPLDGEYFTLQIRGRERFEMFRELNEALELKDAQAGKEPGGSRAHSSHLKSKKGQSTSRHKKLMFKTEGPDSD
# In short: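 Beta-lactamase reporter ratio (blue 460 nm over green 530 nm, 405 nm excitation) after 2 h CCF4-AM loading, in HCT-116 cells exposed 16 h at 37 C to compounds pinned at 217-fold dilution. Increases relative to DMSO baseline scored.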
# [5] = TOX21_p53_BLA_p5_viability: Viability Assessment in the Tox21 HCT-116 p53 Agonism Beta-lactamase Assay, Phase 5 (AID 2283600)
# In short: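 Cells were plated at 4000/well, rested 5 h at 37C, then given compounds in DMSO (217-fold dilution) for 16 h at 37C, 5% CO2. Following the CCF4-AM beta-lactamase read, CellTiter-Glo was added and luminescence was read after 30 min at room temperature.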
# [6] = target: Cellular tumor antigen p53 (Homo sapiens) (UniProt P04637); experiment: TOX21_p53_BLA_p4_ratio: Tox21 HCT-116 p53 Agonism Beta-lactamase Assay, Ratio, Phase 4 (AID 2283601)
# In short: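 Signal is the blue/green (460nm/530nm) ratio of cleaved versus uncleaved CCF4-AM substrate, read after 2 h substrate loading. Cells were HCT116 carrying the p53-responsive beta-lactamase reporter, dosed 16 h at 37C, 5% CO2; CellTiter-Glo measured in parallel.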
# [7] = CCTE_Harrill_HTTr_Viability_MCF7: CCTE's 6-hour Cell Viability Assessment for the High-Throughput Transcriptomics (HTTr) Platform, in MCF-7 cells cultured in DMEM + 10% fetal bovine serum, Harrill Lab (AID 2284010; active means hit-call score of the fitted dose curve at least 0.9, where 1 is the maximum; inactive means score below 0.9)
# In short: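 Viability measured through PI dye exclusion by high-content imaging at 6 h post-dosing.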
# [8] = CCTE_Harrill_HTTr_Apoptosis_MCF7: CCTE's 6-hour Apoptosis Assessment for the High-Throughput Transcriptomics (HTTr) Platform, in MCF-7 cells cultured in DMEM + 10% fetal bovine serum, Harrill Lab (AID 2284011; active means hit-call score of the fitted dose curve at least 0.9, where 1 is the maximum; inactive means score below 0.9)
# In short: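 MCF-7 cells in DMEM + 10% fetal bovine serum were exposed to chemicals for 6 hours over an eight-point dilution series. Caspase-3/7 activation was imaged by high content imaging with CellEvent Caspase 3/7 Green; bidirectional fitting used DMSO as baseline.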
# [9] = CCTE_Harrill_HTTr_CellCount_MCF7: CCTE's Cell Proliferation Assessment for the High-Throughput Transcriptomics (HTTr) Platform, Harrill Lab (AID 2284012);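 further: count of Hoechst-stained nuclei per well by high-content imaging in MCF-7 cells; cells exposed to compound for six hours; intended direction is loss of nuclei count meaning fewer cells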
# In short: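 Nuclei counting (Hoechst, high content imaging) in MCF-7 after a 6 h treatment at eight concentrations. Activity fitted bidirectionally, DMSO as negative control.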
# [10] = target: PGR (gene 5241) (UniProt P06401); experiment: TOX21_PR_BLA_Followup_Agonist_ratio: Tox21 HEK293 Progesterone Receptor (PR) Agonism Beta-lactamase Follow-Up Assay, Ratio (AID 2283933)
# PGR (gene 5241), sequence (P06401 whole entry, looked up): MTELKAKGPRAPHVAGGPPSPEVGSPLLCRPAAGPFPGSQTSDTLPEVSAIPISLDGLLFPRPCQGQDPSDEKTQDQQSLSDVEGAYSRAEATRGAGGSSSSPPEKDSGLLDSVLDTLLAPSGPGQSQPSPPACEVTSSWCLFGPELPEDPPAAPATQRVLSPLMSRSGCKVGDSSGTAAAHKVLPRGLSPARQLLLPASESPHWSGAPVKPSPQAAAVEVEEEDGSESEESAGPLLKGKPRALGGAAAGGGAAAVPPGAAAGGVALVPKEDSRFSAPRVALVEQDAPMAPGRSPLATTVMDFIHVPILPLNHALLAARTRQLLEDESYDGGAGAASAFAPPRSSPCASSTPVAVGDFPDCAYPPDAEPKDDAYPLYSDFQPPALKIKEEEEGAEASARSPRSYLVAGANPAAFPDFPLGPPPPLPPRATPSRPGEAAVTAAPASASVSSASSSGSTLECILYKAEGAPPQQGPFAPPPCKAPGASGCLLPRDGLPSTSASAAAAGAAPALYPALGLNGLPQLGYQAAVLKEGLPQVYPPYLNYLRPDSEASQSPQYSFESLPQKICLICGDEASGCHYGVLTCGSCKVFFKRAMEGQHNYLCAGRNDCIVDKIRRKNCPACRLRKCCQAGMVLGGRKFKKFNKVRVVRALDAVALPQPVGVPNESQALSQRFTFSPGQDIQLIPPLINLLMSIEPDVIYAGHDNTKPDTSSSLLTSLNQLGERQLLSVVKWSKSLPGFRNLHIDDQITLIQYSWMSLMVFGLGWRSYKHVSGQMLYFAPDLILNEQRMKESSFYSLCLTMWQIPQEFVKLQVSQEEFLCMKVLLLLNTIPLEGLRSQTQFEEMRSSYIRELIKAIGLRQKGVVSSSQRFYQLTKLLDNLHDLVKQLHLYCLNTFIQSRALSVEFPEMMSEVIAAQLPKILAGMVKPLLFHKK
# In short: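 Agonist-mode follow-up in HEK293T cells carrying a UAS-driven beta-lactamase reporter, grown in 2% charcoal-stripped serum. Compounds act for 16 hr; activity is the ch2/ch1 cleavage ratio, with same-well CellTiter-Glo viability run in parallel.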
# [11] = target: PGR (gene 5241) (UniProt P06401); experiment: TOX21_PR_BLA_Followup_Antagonist_ratio: Tox21 HEK293 Progesterone Receptor (PR) Antagonism Beta-lactamase Follow-Up Assay, Ratio (AID 2283934);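 further: PR-UAS-bla HEK293T cells stimulated with 1 nM R5020 agonist for 16 hr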
# In short: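 Antagonist mode used 1 nM R5020 (final) as agonist on a beta-lactamase reporter line in HEK293T cells. Activity was taken from the substrate cleavage ratio after 16 hr exposure.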
# [12] = TOX21_PR_BLA_Followup_Agonist_viability: Viability Assessment in the Tox21 HEK293 Progesterone Receptor (PR) Agonism Beta-lactamase Follow-Up Assay (AID 2283935);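 further: signal loss means lower viability so actives are cytotoxic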
# In short: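 Multiplexed viability counter-screen: ATP-coupled luciferase signal measured after 30 min at room temperature, following 16 hr compound treatment of PR-UAS-bla HEK293T cells grown in charcoal-stripped serum.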
# [13] = TOX21_PR_BLA_Followup_Antagonist_viability: Viability Assessment in the Tox21 HEK293 Progesterone Receptor (PR) Antagonism Beta-lactamase Follow-Up Assay (AID 2283936);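 further: hits lower the luminescence signal meaning cytotoxicity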
# In short: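 PR-UAS-bla HEK293T cells (3,000/well, 2% charcoal-stripped FBS) given compound plus R5020 agonist, 16 h at 37C. CellTiter-Glo added after bla read, 30 min at room temperature; luminescence loss indicates cytotoxicity.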
# [14] = target: PGR (gene 5241) (UniProt P06401); experiment: TOX21_PR_LUC_Followup_Agonist: Tox21 HEK293 Progesterone Receptor (PR) Agonism Luciferase Follow-Up Assay (AID 2283937; active means hit-call score of the fitted dose curve at least 0.9, where 1 is the maximum; inactive means score below 0.9)
# In short: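 Agonist mode: reporter cells carrying PR-A and luciferase are treated 16 h with test compounds at 37C. Luciferase induction is measured by luminescence and fitted upward against DMSO.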
# [15] = target: PGR (gene 5241) (UniProt P06401); experiment: TOX21_PR_LUC_Followup_Antagonist: Tox21 HEK293 Progesterone Receptor (PR) Antagonism Luciferase Follow-Up Assay (AID 2283938);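 further: curve fitted upward as signal gain over DMSO baseline despite antagonist label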
# In short: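 HEK293-PR-A-luc cells were precultured 5 days in medium with 10% charcoal-stripped FBS, seeded 3,000/well, then exposed to compounds in DMSO for 16 h at 37C. Luciferase was read by ONE-Glo luminescence after 30 min at room temperature.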
# [16] = TOX21_PR_LUC_Followup_Agonist_viability: Viability Assessment in the Tox21 HEK293 Progesterone Receptor (PR) Agonism Luciferase Follow-Up Assay (AID 2283941);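 further: loss of signal means cytotoxicity so actives lower viability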
# In short: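 Luminescent ATP quantitation (CellTiter-Glo) serves as the read-out; a drop flags cytotoxic compounds. Cells are HEK293-PR-A-luc grown in 10% charcoal-stripped FBS, plated 3,000/well, and exposed to compound for 16 h.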
structure (smiles),measurement,setting,value
CC(=O)CCCCn1c(=O)c2c(ncn2C)n(C)c1=O,outcome,[1],inactive
same,outcome,[2],inactive
same,outcome,[3],inactive
same,outcome,[4],inactive
same,outcome,[5],inactive
same,outcome,[6],inactive
same,outcome,[7],inactive
same,outcome,[8],inactive
same,outcome,[9],inactive
O=C(O)/C=C/C(O)c1ccc(Cl)cc1 (centres undefined),outcome,[1],inactive
same,outcome,[2],inactive
same,outcome,[3],inactive
same,outcome,[4],inactive
same,outcome,[5],inactive
same,outcome,[6],inactive
O=c1[nH]ncc2ccccc12,outcome,[1],inactive
same,outcome,[2],inactive
same,outcome,[3],inactive
same,outcome,[4],inactive
same,outcome,[6],inactive
COCCCOc1cc(C[C@@H](C[C@H](N)[C@@H](O)C[C@H](C(=O)NCC(C)(C)C(N)=O)C(C)C)C(C)C)ccc1OC,outcome,[1],inactive
same,outcome,[2],inactive
same,outcome,[3],inactive
same,outcome,[4],inactive
same,outcome,[5],inactive
COC(=O)c1ccccc1C(=O)c1ccc(OCCN2CCCCC2)cc1,outcome,[1],inactive
same,outcome,[2],inactive
same,outcome,[3],inactive
same,outcome,[4],inactive
same,outcome,[5],inactive
same,outcome,[6],inactive
COC(C)(OC)OC,outcome,[1],inactive
same,outcome,[2],inactive
same,outcome,[3],inactive
same,outcome,[4],inactive
same,outcome,[6],inactive
COc1ccc(OC)c(NC(=O)CC(C)=O)c1,outcome,[1],inactive
same,outcome,[2],inactive
same,outcome,[3],inactive
same,outcome,[4],inactive
same,outcome,[5],inactive
same,outcome,[6],inactive
Cn1c(N)c(N=O)c(=O)n(C)c1=O,outcome,[1],inactive
same,outcome,[2],inactive
same,outcome,[3],inactive
same,outcome,[5],inactive
CC(C)n1nc(-c2cc3cc(O)ccc3[nH]2)c2c(N)ncnc21,AC50,[1],23 µM (active)
same,outcome,[2],inactive
same,AC50,[3],11.6 µM (active)
same,AC50,[4],34.6 µM (active)
same,outcome,[5],inactive
same,outcome,[6],inactive
CCCC(=O)O[C@]1(C(=O)COC(=O)CC)[C@@H](C)C[C@H]2[C@@H]3CCC4=CC(=O)C=C[C@]4(C)[C@@]3(F)[C@@H](O)C[C@@]21C,outcome,[1],inactive
same,outcome,[2],inactive
same,outcome,[3],inactive
same,outcome,[5],inactive
O=C(CCCN1CCC(O)(c2cccc(C(F)(F)F)c2)CC1)c1ccc(F)cc1,outcome,[1],inactive
same,outcome,[2],inactive
same,outcome,[3],inactive
same,outcome,[5],inactive
same,outcome,[6],inactive
CCOCCOCCOC(C)=O,outcome,[1],inactive
same,outcome,[2],inactive
same,outcome,[4],inactive
same,outcome,[5],inactive
same,outcome,[6],inactive
OCCN(CCO)CCN(CCO)CCO,outcome,[1],inactive
same,outcome,[2],inactive
same,outcome,[4],inactive
same,outcome,[5],inactive
Nc1cc(Cl)c(NC2=NCCN2)c(Cl)c1,outcome,[1],inactive
same,outcome,[2],inactive
same,outcome,[4],inactive
same,outcome,[6],inactive
Cc1cc(C)c(C=C2C(=O)Nc3ccccc32)[nH]1,outcome,[1],inactive
same,outcome,[2],inactive
same,outcome,[3],inactive
same,outcome,[5],inactive
same,outcome,[10],inactive
same,outcome,[11],inactive
same,outcome,[12],inactive
same,outcome,[13],inactive
same,outcome,[14],inactive
same,outcome,[15],inactive
same,outcome,[16],inactive
same,outcome,[7],inactive
same,AC50,[8],15.2 µM (active)
same,outcome,[9],inactive
C[N+]1(CCCCC[N+]2(C)CCCC2)CCCC1,outcome,[1],inactive
same,outcome,[2],inactive
same,outcome,[4],inactive
same,outcome,[6],inactive
CCC(C)[O-].CCC(C)[O-].CCOC(=O)/C=C(/C)[O-].[Al+3],outcome,[1],inactive
same,outcome,[2],inactive
same,outcome,[5],inactive
COc1cc(N)c(Cl)cc1C(=O)NC1CCN(Cc2ccccc2)CC1,outcome,[1],inactive
same,outcome,[2],inactive
same,outcome,[5],inactive
CC(CO)(CO)CO,outcome,[1],inactive
same,outcome,[2],inactive
same,outcome,[4],inactive
same,outcome,[5],inactive
same,outcome,[6],inactive
CC(C)Nc1cccnc1N1CCN(C(=O)c2cc3cc(NS(C)(=O)=O)ccc3[nH]2)CC1,outcome,[1],inactive
same,outcome,[2],inactive
same,outcome,[6],inactive
C=CC(=O)OCCCl,outcome,[1],inactive
same,outcome,[2],inactive
same,outcome,[5],inactive
O=C(O)CCC(=O)Nc1ccc(S(=O)(=O)Nc2nccs2)cc1,outcome,[1],inactive
same,outcome,[2],inactive
same,outcome,[4],inactive
same,outcome,[5],inactive
same,outcome,[6],inactive
COC(=O)C(c1ccccc1Cl)N1CCc2sccc2C1 (centres undefined),outcome,[1],inactive
same,outcome,[2],inactive
same,outcome,[4],inactive
same,outcome,[5],inactive
same,AC50,[11],28.9 µM (active)
same,outcome,[12],inactive
same,outcome,[13],inactive
same,AC50,[15],23 µM (active)
same,outcome,[16],inactive
O=S(=O)(Oc1ccc(Cl)cc1)c1ccccc1,outcome,[1],inactive
same,outcome,[2],inactive
same,outcome,[4],inactive
same,outcome,[5],inactive
same,AC50,[11],59.9 µM (active)
same,outcome,[12],inactive
same,outcome,[13],inactive
same,outcome,[15],inactive
same,outcome,[16],inactive
CC(C)OC(C)C,outcome,[1],inactive
same,outcome,[2],inactive
same,outcome,[4],inactive
same,outcome,[5],inactive
same,outcome,[6],inactive
CC(=O)Oc1cc2c(s1)CCN(C(C(=O)C1CC1)c1ccccc1F)C2 (centres undefined),outcome,[1],inactive
same,outcome,[2],inactive
same,outcome,[5],inactive
O=C(O)c1cccc(/C=C2/C[C@@H]3[C@@H](/C=C/[C@@H](O)C4CCCCC4)[C@H](O)C[C@@H]3O2)c1,outcome,[1],inactive
same,outcome,[2],inactive
same,outcome,[4],inactive
same,outcome,[5],inactive
same,outcome,[6],inactive
O=C(NCCNCC(O)COc1ccc(O)cc1)N1CCOCC1 (centres undefined),outcome,[1],inactive
same,outcome,[2],inactive
same,outcome,[4],inactive
same,outcome,[5],inactive
same,outcome,[6],inactive
CCN(CC)C(=O)c1cccnc1,outcome,[1],inactive
same,outcome,[2],inactive
same,outcome,[3],inactive
same,outcome,[5],inactive
same,outcome,[6],inactive
CCCCCCCCCCCC(=O)N(CC)CC,outcome,[1],inactive
same,outcome,[2],inactive
same,outcome,[4],inactive
same,outcome,[5],inactive

# Reference: PubChem BioAssay (EPA / NIEHS)
